Measured values taken from PubChem BioAssay (NCATS).
“And” between values parts separate entries of the source, which are not always exact repeats. Equal entries are not always repeated. Records with an inconclusive call do not appear. The source holds several records for some structures; these can differ, active in one and inactive in another. The source made the active and inactive calls. Unless noted, calls follow the shape of the dose curve; as a rule, active = well fitted curve in the direction sought with a large enough effect; inconclusive = small, poorly fitted or top-dose-only effect, or another doubt; inactive = no such curve, though single readings can be large; an effect the other way counts as inactive or inconclusive.

Key:
[1] = molecular target: Metallo-beta-lactamase type 2 (Klebsiella pneumoniae) (UniProt C7C422); test: qHTS to identify inhibitors of the New Delhi Metallo-beta-lactamase (NDM): assay validation screen against the NCATS LOPAC Collection (AID 1794843);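 also: nitrocefin turnover by NDM-1 measured as 485 nm absorbance at plateau; series mostly up to about 38 µM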
Outline: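 Nitrocefin hydrolysis (50 uM substrate stock) by NDM-1, 2 nM final, was followed by 485 nm absorbance after compound preincubation; buffer was 50 mM HEPES pH 7.0, 1 uM ZnSO4, 0.01% Tween20.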

[2] = molecular target: Glutathione peroxidase 1 (Homo sapiens) (UniProt P07203); test: Primary qHTS Assay for Inhibitors of Recombinant Selenoprotein Glutathione Peroxidase 1 (GPX1) (AID 1845191); also: nearly all actives have a fitted effect of over 65% in size; also: potency is read from the fitted curve at half-maximal effect
Outline: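 GPX1 10 nM, GR 100 nM, GSH 1 mM, NADPH 0.5 mM, CHP 0.5 mM (final). 30-min cpd preincubation, RT. Ex340/Em450 read t=0, t=15 min.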

[3] = molecular target: Phospholipid hydroperoxide glutathione peroxidase GPX4 (Homo sapiens) (UniProt P36969); test: Primary qHTS Assay for Inhibitors of Recombinant Selenoprotein Glutathione Peroxidase 4 (GPX4) (AID 1845192); also: nearly all actives have a fitted effect of over 65% in size; also: potency is read from the fitted curve at half-maximal effect
Outline: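 qHTS, GR-coupled: GPX4 200 nM + cpd 30 min RT → GSH 1 mM, NADPH 0.5 mM, GR 100 nM → CHP 0.5 mM start; fluor 340/450 at t0 and t15 min; no-enzyme wells as control.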

[4] = molecular target: Luciferin 4-monooxygenase (Photinus pyralis) (UniProt P08659); test: Primary firefly luciferase (FLuc) qHTS assay for identification of artifact compounds. (AID 1845220); conditions: outcome: dose series up to 54.1 µM; also: nearly all actives have a fitted effect of over 60% in size
Outline: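 In this counter-screen for luciferase artifacts, test compounds met substrate (10 uM each luciferin and ATP) before 10 nM enzyme started the reaction. Light output was measured 5 min later.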

[5] = Primary fluorescence-based thiol-reactive (MSTI) qHTS assay for identification of artifact compounds. (AID 1845221);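 also: series mostly up to about 54 µM; thiol-reactive compounds lower the probe fluorescence signal; nearly all actives have a fitted effect of over 65% in size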
Outline: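 qHTS titration of compound; 4 uM MSTI, PBS pH 7.4, 2% DMSO; 1 h RT, dark; fluorescence 525/598 nm; normalized to Acetyl-MSTI and MSTI; 4-parameter Hill fit.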

[6] = tested on: Nanoluciferase (engineered Oplophorus gracilirostris luciferase); test: Primary Nanoluciferase (NLuc) qHTS assay for identification of artifact compounds. (AID 1845222);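 also: NLuc secreted into diluted conditioned medium of S16 cells; series mostly up to about 54 µM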
Outline: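 Using secreted nanoluciferase in S16 culture medium (0.22 um filtered, 1:55 dilution), compounds were preincubated 15 min at RT. Signal was generated with Nano-Glo reagent (1:100) over 5 min.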

[7] = Primary redox qHTS assay for identification of artifact compounds. (AID 1845223)
Outline: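 Redox-cycling detection via DTT (250 uM final) oxidation coupled to Amplex Red (25 uM)/HRP (250 mU/mL) in HBSS. 15 min preincubation plus 30 min after DTT, room temperature. Ex/Em 525/598 nm; 4-parameter Hill fit against DMSO and 10 uM DA3003.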

[8] = Quantitative High-Throughput drug screen in 47 multiple myeloma cell lines against the NCATS MIPE library collection: FR4_PLB cell viability assay (AID 1918924; also: nearly all actives have a fitted effect of over 35% in size; also: potency is read from the fitted curve at half-maximal effect)
Outline: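 qHTS of the MIPE 4.0 collection: 500 myeloma cells/well, 48 h drug exposure at 37C in 5% CO2, then CellTiter-Glo for 5 min at room temperature before luminescence reading.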

[9] = Quantitative High-Throughput drug screen in 47 multiple myeloma cell lines against the NCATS MIPE library collection: Delta47_JCRB cell viability assay (AID 1918925; also: potency is read from the fitted curve at half-maximal effect; nearly all actives have a fitted effect of over 45% in size)
Outline: (§1)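 Steps: seed 500 cells per well; pin-transfer MIPE 4.0 library; incubate 48 h at 37C, 5% CO2, humidified; add CellTiter-Glo, 5 min room temperature; read luminescence.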

[10] = Quantitative High-Throughput drug screen in 47 multiple myeloma cell lines against the NCATS MIPE library collection: EJM_DSMZ cell viability assay (AID 1918926; also: nearly all actives have a fitted effect of over 30% in size; also: potency is read from the fitted curve at half-maximal effect)
Outline: as §1

[11] = Quantitative High-Throughput drug screen in 47 multiple myeloma cell lines against the NCATS MIPE library collection: AMO1_DSMZ cell viability assay (AID 1918927; also: nearly all actives have a fitted effect of over 30% in size; also: potency is read from the fitted curve at half-maximal effect)
Outline: as §1

[12] = NCATS anti-infectives library activity on HEK293 viability as a counter-qHTS vs the C. elegans viability qHTS (AID 1745854);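 also: HEK293 cells exposed to compounds for 24 hr before the viability read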
Outline: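 Counter-screen for cytotoxicity: HEK293, 24 hr, 37C, compounds up to 41.7 uM final (a dilution series, 1:5). Readout CellTiter-Glo luminescence, 10 min RT. Digitonin control, 83.3 uM final.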

[13] = NCATS anti-infectives library activity on the primary C. elegans qHTS viability assay (AID 1745855; calls by dose curve; also: potency is read from the fitted curve at half-maximal effect)
Outline: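 GFP read-out by 488 nm laser cytometry at day 0, 3 and 7, gated on object perimeter, area and peak intensity, scored viability of PE254-GFP-FLuc worms exposed to compound in S medium with bacterial capsules at 21 °C.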

[14] = molecular target: Nicotinamide N-methyltransferase (Homo sapiens) (UniProt P40261); test: Confirmatory Screen for Target Class Profiling of Small Molecule Inhibitors of Methyltransferases (AID 1745852); conditions: MTase-Glo luminescence, SAH detection, recombinant enzyme; measured here: NNMT max response; stronger effect = lower value
[15] = molecular target: Phenylethanolamine N-methyltransferase (Homo sapiens) (UniProt P11086); test: as above; conditions: MTase-Glo luminescence, SAH detection, recombinant enzyme; measured here: PNMT max response; stronger effect = lower value
Sequence of Phenylethanolamine N-methyltransferase (Homo sapiens) (P11086 whole entry, looked up): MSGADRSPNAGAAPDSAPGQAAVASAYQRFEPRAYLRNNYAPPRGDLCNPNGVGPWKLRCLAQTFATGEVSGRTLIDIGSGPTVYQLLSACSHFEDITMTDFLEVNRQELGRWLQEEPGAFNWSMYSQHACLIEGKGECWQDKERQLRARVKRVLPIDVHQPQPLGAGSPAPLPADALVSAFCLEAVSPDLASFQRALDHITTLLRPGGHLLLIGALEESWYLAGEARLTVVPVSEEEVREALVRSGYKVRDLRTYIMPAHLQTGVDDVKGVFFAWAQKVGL

Sequence of Phospholipid hydroperoxide glutathione peroxidase GPX4 (Homo sapiens) (P36969 whole entry, looked up): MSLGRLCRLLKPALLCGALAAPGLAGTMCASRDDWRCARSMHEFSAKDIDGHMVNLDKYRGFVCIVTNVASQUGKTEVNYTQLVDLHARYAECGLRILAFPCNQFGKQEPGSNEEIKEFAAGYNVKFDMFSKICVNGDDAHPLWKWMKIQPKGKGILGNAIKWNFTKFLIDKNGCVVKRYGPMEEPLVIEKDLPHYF
Sequence of Metallo-beta-lactamase type 2 (Klebsiella pneumoniae) (C7C422 whole entry, looked up): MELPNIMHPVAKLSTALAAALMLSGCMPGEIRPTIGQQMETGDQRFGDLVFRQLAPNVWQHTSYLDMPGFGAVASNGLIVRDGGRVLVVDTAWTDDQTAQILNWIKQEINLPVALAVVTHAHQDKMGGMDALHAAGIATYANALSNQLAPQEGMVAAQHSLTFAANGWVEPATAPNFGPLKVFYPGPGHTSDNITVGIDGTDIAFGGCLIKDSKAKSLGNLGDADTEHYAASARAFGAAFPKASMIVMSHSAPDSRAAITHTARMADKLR
Sequence of Glutathione peroxidase 1 (Homo sapiens) (P07203 whole entry, looked up): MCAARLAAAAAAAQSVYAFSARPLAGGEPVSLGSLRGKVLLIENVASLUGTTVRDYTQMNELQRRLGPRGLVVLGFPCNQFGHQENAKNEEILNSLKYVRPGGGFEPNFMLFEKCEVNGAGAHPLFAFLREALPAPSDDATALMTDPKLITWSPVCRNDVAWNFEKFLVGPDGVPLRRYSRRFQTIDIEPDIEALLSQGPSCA
Sequence of Nicotinamide N-methyltransferase (Homo sapiens) (P40261 whole entry, looked up): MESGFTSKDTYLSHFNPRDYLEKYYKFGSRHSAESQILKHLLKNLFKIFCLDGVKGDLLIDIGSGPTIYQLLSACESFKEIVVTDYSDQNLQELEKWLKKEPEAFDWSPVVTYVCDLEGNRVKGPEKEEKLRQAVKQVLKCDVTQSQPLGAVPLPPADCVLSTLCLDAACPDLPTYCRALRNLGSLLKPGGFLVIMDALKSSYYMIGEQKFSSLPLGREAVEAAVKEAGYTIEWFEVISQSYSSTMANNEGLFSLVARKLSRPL

Cc1ccc(-c2cc(C(F)(F)F)nn2-c2ccc(S(N)(=O)=O)cc2)cc1
inactive: outcome [1] | Potency [2] | Potency [3] | outcome [4] | outcome [5] | outcome [6] | outcome [7] | Potency [8] | Potency [10] | Potency [11]
active: Potency [9] 16.6 µM

NS(=O)(=O)c1cc2c(cc1Cl)NCNS2(=O)=O
inactive: Potency [12] | outcome [1] | Potency [2] | Potency [3]

CCCNCC(O)COc1ccccc1C(=O)CCc1ccccc1 (stereo unspecified)
inactive: outcome [1] | Potency [2] | Potency [3]

CC1(C)O[C@H]2CC(=O)OC[C@]23[C@H]2CC[C@@]4(C)[C@H](c5ccoc5)OC(=O)[C@H]5O[C@]54[C@]2(C)C(=O)C[C@@H]13
inactive: Potency [12] | Potency [2] | Potency [3] | outcome [4] | outcome [5] | outcome [6] | Potency [10] | Potency [11]

COc1ccccc1OCCNCC(O)COc1cccc2[nH]c3ccccc3c12 (stereo unspecified)
inactive: outcome [1] | Potency [2] | Potency [3]

OCCN(CCO)c1nc(N2CCCCC2)c2nc(N(CCO)CCO)nc(N3CCCCC3)c2n1
active: Potency [13] 0.816 µM | Potency [11] 23.5 µM
inactive: Potency [12] | outcome [1] | Potency [2] | Potency [3]

Cc1ccc(C(=O)Nc2ccc(S(=O)(=O)O)c3cc(S(=O)(=O)O)cc(S(=O)(=O)O)c23)cc1NC(=O)c1cccc(NC(=O)Nc2cccc(C(=O)Nc3cc(C(=O)Nc4ccc(S(=O)(=O)O)c5cc(S(=O)(=O)O)cc(S(=O)(=O)O)c45)ccc3C)c2)c1
-4.38%: activity [14]
inactive and 7 µM (active): Potency [3]
inactive: outcome [1] | Potency [2] | Potency [10]
6.94%: activity [15]

NC12CC3CC(CC(C3)C1)C2
inactive: Potency [12] | outcome [1] | Potency [2] | Potency [3]

Nc1nc2c(ncn2COC(CO)CO)c(=O)[nH]1
inactive: Potency [12] | outcome [1] | Potency [2] | Potency [3]
active: Potency [8] 26.4 µM | Potency [10] 14.8 µM | Potency [11] 13.2 µM

COc1cc2nc(N3CCN(C(=O)C4COc5ccccc5O4)CC3)nc(N)c2cc1OC (stereo unspecified)
inactive: Potency [12] | outcome [1] | Potency [3] | Potency [10]
18 µM (active) and inactive: Potency [2]
active: Potency [13] 23 µM

C[C@H]1c2cccc(O)c2C(O)=C2C(=O)[C@]3(O)C(O)=C(C(N)=O)C(=O)[C@@H](N(C)C)[C@@H]3[C@@H](O)[C@@H]21
inactive: Potency [12] | outcome [1] | Potency [2] | Potency [3] | Potency [11]
active: Potency [13] 1.15 µM

O=C(c1ccc(F)cc1)C1CCN(CCn2c(=O)[nH]c3ccccc3c2=O)CC1
inactive: outcome [1] | Potency [2] | Potency [3] | outcome [4] | outcome [5] | outcome [6] | outcome [7] | Potency [8] | Potency [10] | Potency [11]

OCCN1CCN(CCCN2c3ccccc3Sc3ccc(C(F)(F)F)cc32)CC1
-64.7%: activity [14]
-1.22%: activity [15]
inactive: Potency [13] | outcome [1] | Potency [2] | Potency [3]
active: Potency [9] 18.7 µM | Potency [11] 18.7 µM

CC(C)Cc1ccc(C(C)C(=O)O)cc1 (stereo unspecified)
inactive: Potency [12] | outcome [1] | Potency [2] | Potency [3] | Potency [11]

CN1CCC(=C2c3ccccc3C=Cc3ccccc32)CC1
inactive: outcome [1] | Potency [2] | Potency [3]

O=c1[nH]cc(F)c(=O)[nH]1
inactive: Potency [12] | outcome [1] | Potency [2] | Potency [3] | Potency [10]
active: Potency [13] 6.48 µM

Cc1cn([C@H]2C[C@H](N=[N+]=[N-])[C@@H](CO)O2)c(=O)[nH]c1=O
inactive: Potency [12] | Potency [2] | Potency [3] | Potency [11]
active: Potency [10] 7.43 µM
